Source: PubChem (National Center for Advancing Translational Sciences (NCATS))
Only some compounds are listed: those with a hit (about 5.4% of all), similar ones and a draw of the others.
IMPase inh – cell-permeable inhibitors of inositol monophosphatase (IMPase); P97697; CHO-M1 cells, IP1 accumulation, HTRF TR-FRET ratio; inhibition (IP1 accumulation), % at 46.1 µM; 120,000 tested, under 10 active; active = well fitted curve in the direction sought with a large enough effect in the signal ratio, not every such curve was filed as active; inconclusive = small, poorly fitted or top-dose-only effect, or a change in a side signal; inactive = no such curve, though single readings can be large or run the other way; the % refers to the signal ratio;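 note: cells stimulated with carbachol in lithium chloride buffer; higher means more IMPase inhibition seen as more IP1 and lower FRET ratio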
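In this qHTS, compounds (final up to 46 uM) act on CHO-M1 cells that are then activated through the M1 receptor with carbachol, in pH 7.4 buffer containing 50 mM LiCl, for 30 min. IP1 accumulation is quantified by the IP-One immunoassay.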
HPGD block – blocks human HPGD enzyme activity | P15428 | purified HPGD, NADH fluorescence kinetic, PGE2 substrate | Potency, µM, hits mostly inhibitors | hit rate 4.3% among 150,000; active = well fitted inhibition curve with a large enough effect, not every such curve was filed as active; inconclusive = small, poorly fitted or top-dose-only effect, or another doubt; inactive = no such curve, though single readings can be large or run the other way
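NADH formation kinetics: reaction with 30 uM PGE2 and 1 mM NAD+ (final), 20 nM enzyme, Tris-HCl pH 8 with Tween 20, after 15 min compound preincubation at room temperature. Fluorescence change, last versus first of five reads.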
PNC assembly inh – inhibitors of perinucleolar compartment assembly; PC3M PTB-GFP, PNC prevalence imaging, 16 h; stronger effect = lower value; activity change (PNC), negative = inhibition, % at 10 µM; hit rate 3.1% among 140,000; AID 2417;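 active = readout at or below -70, meaning at least 70% loss of cells showing the perinucleolar compartment, a nuclear body marking cancer cells; inconclusive = readout between -30 and a set limit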
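Compounds are pinned in duplicate onto adhered PC3M cells stably expressing GFP-tagged PTB and incubated 16 h at 37 C. Cells are then fixed, nuclei stained with Hoechst, and PNC-positive cells counted.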
ALOX12 inhib – inhibitors of human 12-lipoxygenase (ALOX12) | P18054 | purified 12-hLO, xylenol orange hydroperoxide absorbance | Potency, µM (top dose mostly 57.1 µM), actives largely listed as inhibitors | hit rate 0.12% among 150,000 | AID 1452; note: nearly all actives have a fitted effect of over 55% in size
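Lipoxygenase turnover measured by absorbance at 573 and 405 nm after Fe-XO development. Human 12hLO 150 nM, arachidonate 40 uM, pH 7.0 Hepes buffer with detergent; 15 min compound preincubation, 30 min reaction.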
IMPase Li inh – membrane-permeable IMPase blocker, potentiated with lithium; CHO-M1 cells, IP1 TR-FRET (IP-One), carbachol + lithium; Potency, µM (titrated, usually from 59.4 µM), hits mostly inhibitors; hit rate 0.35% among 210,000; AID 1457;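 note: IP1 builds up when IMPase is blocked and the TR-FRET signal falls; nearly all actives have a fitted effect of over 50% in size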
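Test compounds were applied to CHO-M1 cells previously cultured for 16–30 h at 2000 per well. A small lithium amount accompanied them; after 30 min at 37C, IP1 was quantified by TR-FRET.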
15-hLO-2 inh – 15-hLO-2 (ALOX15B) enzyme inhibition. hit rate 0.56% among 110,000. purified 15hLO-2, xylenol orange hydroperoxide absorbance. O15296. Potency, µM (top dose mostly 57.1 µM), most hits filed as inhibitors; note: nearly all actives have a fitted effect of over 60% in size
Target sequence (O15296 whole entry, looked up): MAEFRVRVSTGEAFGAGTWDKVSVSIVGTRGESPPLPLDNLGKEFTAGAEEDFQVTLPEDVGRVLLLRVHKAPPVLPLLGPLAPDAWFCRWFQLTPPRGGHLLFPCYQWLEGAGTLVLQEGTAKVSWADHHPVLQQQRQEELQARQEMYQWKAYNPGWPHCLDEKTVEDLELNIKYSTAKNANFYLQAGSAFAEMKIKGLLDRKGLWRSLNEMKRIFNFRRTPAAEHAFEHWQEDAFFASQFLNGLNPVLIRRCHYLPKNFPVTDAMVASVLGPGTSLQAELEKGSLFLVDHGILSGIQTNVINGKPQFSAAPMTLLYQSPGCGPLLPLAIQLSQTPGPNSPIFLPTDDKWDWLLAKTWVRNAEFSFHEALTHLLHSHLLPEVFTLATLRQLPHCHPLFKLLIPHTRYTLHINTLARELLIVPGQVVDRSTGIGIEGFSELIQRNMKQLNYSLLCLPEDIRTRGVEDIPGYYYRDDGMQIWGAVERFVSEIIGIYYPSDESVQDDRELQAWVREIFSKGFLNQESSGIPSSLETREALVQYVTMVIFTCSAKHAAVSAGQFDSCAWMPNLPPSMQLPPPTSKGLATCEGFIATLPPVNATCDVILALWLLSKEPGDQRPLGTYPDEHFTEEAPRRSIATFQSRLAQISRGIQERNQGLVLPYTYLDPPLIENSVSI
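Read-out: hydroperoxide product oxidises ferrous iron, measured as xylenol orange complex via the 573-to-405 nm absorbance ratio after 30 min. Reaction: 50 nM enzyme, 15 min compound preincubation, 45 uM arachidonic acid, 90 min RT, Hepes pH 7.5 with Triton X-100.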
Of the large screens only hits and unclear results are named; the others gave an inactive call; ! = not active in a repeat. Unless noted, calls come from the whole dose curve; as a rule, active = well fitted curve in the direction sought with a large enough effect; inconclusive = small, poorly fitted or top-dose-only effect, or another doubt; inactive = no such curve, though single readings can be large; an effect the other way counts as inactive or inconclusive.

CN1CCCC[C@@H]1CCN1c2ccccc2Sc2ccc(S(C)=O)cc21 (stereo not given in full)	HPGD block 3.16µM! (no result: PNC assembly inh)
COc1ccc(Cn2nnc3c(=O)[nH]c(C(=O)NCCc4ccc(F)cc4)nc32)cc1OC	HPGD block 3.16µM
Cc1cc(NC(=O)CC23CC4CC(C2)CC(CC(=O)Nc2cc(C)on2)(C4)C3)no1	PNC assembly inh -92
O=C(COC(=O)CCCN1C(=O)c2ccccc2C1=O)Nc1ncc(Cl)cc1Cl	PNC assembly inh -100
O=C(CCSc1ccccc1)N1CCN(C(=O)c2ccco2)CC1	PNC assembly inh -91
CCOC(=O)C(C)(C)[C@H](O)C(C)C	none (no result: IMPase inh, PNC assembly inh)
CCCCC(=O)Nc1ccc(NC(=O)CC)cc1OC	PNC assembly inh -83.9
O=C(NCC1CCCO1)c1ccc(COc2ccc(Cl)cc2)cc1 (stereo not given)	none (no result: IMPase inh, HPGD block, PNC assembly inh, ALOX12 inhib, 15-hLO-2 inh)
CCOC(=O)c1cnc2c(Cl)cc(Cl)cc2c1Nc1ccccc1OC	none (no result: HPGD block, PNC assembly inh, ALOX12 inhib, IMPase Li inh, 15-hLO-2 inh)
CO/N=C(\C(=O)N[C@@H]1C(=O)N2C(C(=O)O)=C(CSc3nc(=O)c(O)nn3C)CS[C@@H]12)c1csc(N)n1	none (no result: HPGD block, PNC assembly inh, IMPase Li inh)
CCCCCCCCC#CCC#CCC#CCCCC(=O)O	none (no result: IMPase inh, PNC assembly inh, 15-hLO-2 inh)
CCOC(=O)C1CCCN(C(=O)c2cc3nc(-c4cccc(OC)c4)cc(C(F)(F)F)n3n2)C1 (stereo not given)	HPGD block 16µM, PNC assembly inh -80
COc1ccc(OC)c(/C=C(/C#N)c2nc(-c3ccc(-c4ccccc4)cc3)cs2)c1	none (no result: HPGD block, PNC assembly inh, ALOX12 inhib, IMPase Li inh, 15-hLO-2 inh)
Cc1cc(Br)ccc1SCC(=O)OCC(=O)N1CCN(C(=O)c2ccco2)CC1	HPGD block inconclusive
CCO/C(=C/c1sc2ccc(OC)cc2[n+]1CCCS(=O)(=O)[O-])CC	none
Cc1ccc(Nc2nc(N)nc(CN3CCN(C)CC3)n2)cc1C	PNC assembly inh inconclusive
CC1Cc2ccccc2N1CC(=O)NC(=O)NCc1ccco1 (stereo not given)	PNC assembly inh -122
CC(NS(=O)(=O)c1ccc(CCC(=O)N2CCN(C)CC2)cc1)c1ccccc1 (stereo not given)	PNC assembly inh -82
COc1ccc(-c2nnc3sc(CN4C(=O)c5ccccc5C4=O)nn23)cc1	IMPase Li inh inconclusive
COc1ccc(NC(=O)CC(=O)Nc2ccc(OC)cc2OC)c(OC)c1	PNC assembly inh -126.6
O=C(NC(=S)NCC1COc2ccccc2O1)c1ccccc1 (stereo not given)	PNC assembly inh inconclusive, ALOX12 inhib 13µM (no result: 15-hLO-2 inh)
CSC1=C(C#N)C2(CCCC2)C(C#N)=C(N)N1	none
Cc1cc2c(=O)n(CC(=O)N3CCN(c4ccccc4)CC3)cnc2s1	PNC assembly inh -122.4
Cc1ccc(C(=O)Nc2ccc3c(c2)CCC3)o1	IMPase inh inconclusive, HPGD block 22µM
O=C(NCCN1CCCCC1)c1ccc(Cc2nc3ccccc3[nH]2)cc1	none (no result: IMPase inh, PNC assembly inh, IMPase Li inh, 15-hLO-2 inh)
Cn1c(=O)c(-c2cccs2)nc2cncnc21	none (no result: IMPase inh, HPGD block, PNC assembly inh, ALOX12 inhib)
O=C(c1ccco1)N1CCN(C2CCCC2)CC1	PNC assembly inh -101
CCOC(=O)c1c(NC(=O)C2C3CCC(O3)C2C(=O)O)sc(C)c1-c1ccc(F)cc1 (stereo not given)	IMPase Li inh inconclusive
O=C(CSc1nnnn1-c1ccc2c(c1)OCCO2)Nc1nc2c(s1)CCCC2	none
O=C(O[C@@H]1OC2COC(=O)c3cc(O)c(O)c(O)c3-c3c(cc(O)c(O)c3O)C(=O)O[C@@H]([C@H]1O)[C@@H]2O)c1cc(O)c(O)c(O)c1	HPGD block 1.78µM (no result: IMPase inh, 15-hLO-2 inh)
c1ccc(Cc2nnc3sc(-c4cccs4)nn23)cc1	HPGD block 8.91µM
CCOc1cc(/C=C2\SC(=N)N(c3nonc3N)C2=O)ccc1OCC(N)=O	HPGD block 13µM (no result: 15-hLO-2 inh)
CC1CCN(c2c(NCc3ccc(C(=O)NCc4cccnc4)cc3)c(=O)c2=O)CC1	HPGD block inconclusive, PNC assembly inh inconclusive (no result: 15-hLO-2 inh)
Cc1nc(NC(=O)c2ccc(F)cc2)sc1C(=O)Nc1ccc2c(c1)CCC2	HPGD block inconclusive, PNC assembly inh inconclusive, IMPase Li inh 22µM
O=C(Nc1ccccc1C(F)(F)F)c1cc(-c2ccccc2O)on1	PNC assembly inh -100 (no result: 15-hLO-2 inh)
Oc1c(Br)cc(Br)cc1-c1nc2ccccc2s1	none (no result: HPGD block, PNC assembly inh, ALOX12 inhib, IMPase Li inh, 15-hLO-2 inh)
O=C(NCc1ccco1)c1cccc(NC(=O)c2ccccc2)c1	none
